EWS-Fli inh: inhibitors of EWS/Fli oncoprotein transcriptional activity | A673 NR0B1-luciferase reporter, viability-normalised | inhibition, % at 12.6 µM | 350,000 tested, 0.67% active;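 active = mean inhibition of at least 50% after viability correction, with every replicate also passing that limit; inconclusive = mean reaches 50% but only one of two replicates passes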;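 note: firefly luciferase signal divided by Alamar Blue viability fluorescence both relative to DMSO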
PAX8 inh HTS: PAX8 transcriptional activity inhibition. inhibition, % at 12.6 µM. AID 652154. 360,000 tested, 1.2% active. RMG-I TPO-luciferase reporter, SteadyGlo, 24 h;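 active = mean replicate inhibition at least 60% with every replicate also reaching 60%; inconclusive = only one of the two criteria is met; inactive = mean below 60% and not all replicates reaching 60%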;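 note: luciferase light reporting Pax8 driven TPO promoter activity; plate controls were median of neutral control wells for no effect and mitoxantrone controls for full effect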
MITF TRPM1 inh: inhibitors of MITF-driven TRPM1 promoter in melanoma cells; SK-MEL-5 TRPM1 promoter luciferase, 24 h; inhibition, % at 12.5 µM; 330,000 tested, 0.83% active;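 active = mean inhibition across replicates of 60% or more, whatever share of single replicates reaches that level; inconclusive = some that reach 60%, reason not given; inactive = mean inhibition across replicates below 60%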
Wnt act: activators of Wnt/beta-catenin signaling. activation, % at 9.35 µM. 300,000 tested, 1.2% active. Wnt/beta-catenin reporter cell assay, activator, plate reader; in the data active = activation above about 30%, passing the limit was not always enough; inconclusive = no clear call, values can overlap the other calls;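 note: 0% = neutral control wells and 100% = positive control wells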
esBAF inh: inhibitors of esBAF chromatin remodeling in mouse ES cells; Bmi1-luciferase knock-in reporter, 24 h; 100% = twice the neutral-well signal; reporter increase, % at 12.5 µM; 350,000 tested, 2% active; in the data active = activation above about 40%; inconclusive = no clear call, values can overlap the other calls;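 note: 0% = median of the plate's neutral control wells and 100% = double that signal; a rise in the Bmi1 reporter signal indicates esBAF inhibition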
MITF act: MITF TRPM1 promoter activation in melanoma cells; SK-MEL-5 TRPM1-promoter luciferase, 24 h; % of positive control, neutral wells = 0; activation, % at 12.5 µM; 300,000 tested, 0.75% active; AID 588334;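 active = mean activation of at least 80% with every replicate also reaching 80%; inconclusive = mean reaches 80% but some replicate falls short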;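 note: 0% = neutral control wells and 100% = parthenolide positive control wells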
* hit, by the source's call; u = inconclusive; x = not tested or not shown. A selection: hits, their analogues and other compounds. The true share with any hit is near 4%.

SMILES	EWS-Fli inh	PAX8 inh HTS	MITF TRPM1 inh	Wnt act	esBAF inh	MITF act
C[C@H]1CCCCO[C@@H](CN(C)C(=O)CCC(F)(F)F)[C@@H](C)CN([C@@H](C)CO)C(=O)c2cc(NC(=O)NC3CCCCC3)ccc2O1	6	x	x	x	-6	x
CO[C@H]1CN(C)C(=O)c2cc(NC(=O)CC(F)(F)F)ccc2OC[C@@H](C)N(C(C)=O)C[C@H]1C	x	-8	x	x	x	x
CCCCCc1ccc(OCCCC[n+]2cccc(C)c2)c(CCCCC)c1	33	94*	79*	-2	-87	-78
CC(C)CC#Cc1ccc2c(c1)O[C@@H](CN(C)C(=O)C1CCCCC1)[C@@H](C)CN([C@H](C)CO)S2(=O)=O	18	x	x	x	2	x
O=[N+]([O-])c1cc2c(ccc3occc32)o1	37	107*	x	-3	x	x
O=C(O)c1ccc(-c2nc(-c3ccc(Cl)cc3Cl)cs2)cc1	-20	-149	-73	4	60*	u
Cc1ccccc1NC(=O)c1nc(S(C)(=O)=O)ncc1Cl	74*	18	28	-3	-6	x
CCOc1ccc(/C=C/[N+](=O)[O-])c2ccccc12	x	x	84*	x	-22	x
C[C@@H]1CN([C@@H](C)CO)C(=O)c2cc(NC(=O)Nc3ccc(C(F)(F)F)cc3)ccc2O[C@H]1CN(C)C(=O)Nc1ccc(C(F)(F)F)cc1	21	92*	x	x	6	x
Clc1ccc(-c2nnc(-c3ccco3)o2)cc1	x	x	-57	38*	60*	59
Cc1ccc(/C=N/Nc2cccc3cccnc23)c(O)c1	-69	x	-47	26	32	47
Cc1cccc(N=Nc2cnc(N)s2)c1	-78	-58	-64	35*	x	68
C[C@@H]1CN([C@H](C)CO)C(=O)c2cc(/C=C/c3ccccc3)cnc2O[C@H]1CN(C)C(=O)c1ccc2c(c1)OCO2	-4	25	x	x	-5	x
COc1cc2nc(SCC(=O)NCc3ccco3)n(Cc3ccc(Cl)cc3)c(=O)c2cc1OC	x	-12	62*	0	-5	-61
COc1ccccc1N=Nc1ccc(O)c2ncccc12	-86	20	1	16	64*	1
COc1cc(/C=C/C(=O)c2ccc(NS(=O)(=O)c3ccc(C)cc3)cc2)ccc1OC(F)F	x	22	3	7	10	-1
COc1ccc2c3c(n(C)c2c1)[C@@H](CO)N(C(=O)C1CCCCC1)CC31CCN(C(=O)c2ccncc2)CC1	5	x	x	x	x	x
N#Cc1c(-c2ccc(Cl)cc2)ccn2nc(C3CCCCC3)nc12	x	-79	-92	26	x	90*
O=C(CNC(=S)N(Cc1ccccc1F)C1CCCCC1)NCC1CCCO1 (stereo unspecified)	-5	65*	-8	-9	x	4
CC(=O)c1ccc(NC(=O)Nc2ccncc2)cc1	-2	-45	-42	6	6	46
O=C(NC(=S)Nc1cccc([N+](=O)[O-])c1)c1ccco1	x	-43	-17	14	49*	21
C[C@@H]1CN([C@H](C)CO)C(=O)c2cccc(NC(=O)Nc3ccc(F)cc3)c2O[C@H]1CN(C)Cc1ccc(Oc2ccccc2)cc1	3	x	x	x	-3	x
C[C@H](CO)N1C[C@H](C)[C@H](CN(C)Cc2ccc(C(F)(F)F)cc2)Oc2ccc(NC(=O)NC3CCCCC3)cc2CC1=O	5	x	x	x	-4	x
COc1cccc(S(=O)(=O)Nc2ccc3c(c2)[C@@H]2C[C@H](CC(=O)NCc4ccc(Cl)cc4)O[C@H](CO)[C@@H]2O3)c1	9	18	x	x	-4	x
COc1ccc(NC(=O)N(C)C[C@@H]2Oc3ncc(C#CCC(C)C)cc3C(=O)N([C@@H](C)CO)C[C@H]2C)cc1	10	12	x	x	x	x
SMILES	EWS-Fli inh	PAX8 inh HTS	MITF TRPM1 inh	Wnt act	esBAF inh	MITF act
O=C(/C=C/c1cccc([N+](=O)[O-])c1)NCCSCc1c(Cl)cccc1Cl	-5	1	6	-2	-2	-4
COc1ccc(-c2cc(C(=O)NC3CCCC3)no2)cc1	-39	-204	-60	18	7	67
O=C(COc1cccc(NC(=O)c2ccccc2)c1)c1ccc(F)cc1	-10	69*	0	-1	x	1
CCOC(=O)C1CCN(C(=O)/C=C/c2ccccc2)CC1	-69	-125	-14	45*	x	18
COc1cccc(Nc2nc(N)nc(-c3oc4ccccc4c3C)n2)c1	x	x	-23	x	51*	24
CCOC(=O)CN1C(=O)S/C(=C/c2ccc3c(c2)n(C)c(=O)n3C)C1=O	x	-109	-48	x	46*	46
Nc1nonc1-c1noc(COc2ccccc2Cl)n1	x	-231	-111	43*	x	113*
CN1C(=O)c2cc(NC(=O)NCc3ccccc3)ccc2OC[C@H]2O[C@@H](CC(=O)O)CC[C@@H]21	-2	4	x	x	-4	x
COc1ccc(N2C3=C(CC4=C2CCCC4=O)C(=O)CCC3)cc1	x	14	-2	-14	-5	0
CNC[C@@H]1Oc2cc(C#Cc3cccc(F)c3)ccc2S(=O)(=O)N([C@H](C)CO)C[C@H]1C	-1	x	x	x	-10	x
O=C(Nc1ccc([N+](=O)[O-])cc1)c1ccc(S(=O)(=O)N2CCCC2)cc1	1	-4	3	-3	-6	-8
COc1ccc(NC(=O)N(C)C[C@H]2Oc3c(NC(=O)c4cnccn4)cccc3C(=O)N([C@@H](C)CO)C[C@H]2C)cc1	-11	x	x	x	-5	x
O=C(Nc1ccc2nn(-c3ccccc3)nc2c1)c1ccco1	x	x	-94	x	62*	x
Cc1ccc(-c2cc3c(N=O)c4ccccc4c-3n[nH]2)cc1	80*	-79	74*	x	x	-72
O=C(CSc1ncccn1)N/N=C/c1ccc2c(c1)OCO2	x	-88	-55	0	41*	54
O=c1cc(O)c2sc(Nc3ccc(Cl)c(F)c3)nc2[nH]1	29	70*	7	3	x	-1
Cc1csc(NC(=O)c2cnc3ccccc3n2)n1	58*	-24	10	14	-52	-5
O=C(c1ccccc1)N1Cc2ccccc2C[C@]2(N=C(c3ccc(OCCCO)cc3)O[C@@H]2c2ccccc2)C1=O	-4	68*	x	x	x	x
CC(=O)c1sc(NC(=O)CCS(=O)(=O)c2ccc(F)cc2)nc1C	-12	77*	x	x	-3	x
CCCOC(=O)c1ccc(-c2ccc(C=O)o2)cc1	-86	38	-25	29	76*	27
CCc1sc(C(=O)Nc2ccc3c(c2)OCCO3)cc1Br	-94	-108	-101	43*	51*	104*
